target: T1, USP38 (UniProt Q8NB14); assay: log2 ratio of Biotin-Ahx-Ub-VS probe labelling (compound/DMSO); higher = less target engagement, active = hit call of the paper (q ≤ 0.05, log2 ratio ≤ -1); conditions: compound concentration: 50uM; treatment time: 3 h
T1 sequence (whole entry): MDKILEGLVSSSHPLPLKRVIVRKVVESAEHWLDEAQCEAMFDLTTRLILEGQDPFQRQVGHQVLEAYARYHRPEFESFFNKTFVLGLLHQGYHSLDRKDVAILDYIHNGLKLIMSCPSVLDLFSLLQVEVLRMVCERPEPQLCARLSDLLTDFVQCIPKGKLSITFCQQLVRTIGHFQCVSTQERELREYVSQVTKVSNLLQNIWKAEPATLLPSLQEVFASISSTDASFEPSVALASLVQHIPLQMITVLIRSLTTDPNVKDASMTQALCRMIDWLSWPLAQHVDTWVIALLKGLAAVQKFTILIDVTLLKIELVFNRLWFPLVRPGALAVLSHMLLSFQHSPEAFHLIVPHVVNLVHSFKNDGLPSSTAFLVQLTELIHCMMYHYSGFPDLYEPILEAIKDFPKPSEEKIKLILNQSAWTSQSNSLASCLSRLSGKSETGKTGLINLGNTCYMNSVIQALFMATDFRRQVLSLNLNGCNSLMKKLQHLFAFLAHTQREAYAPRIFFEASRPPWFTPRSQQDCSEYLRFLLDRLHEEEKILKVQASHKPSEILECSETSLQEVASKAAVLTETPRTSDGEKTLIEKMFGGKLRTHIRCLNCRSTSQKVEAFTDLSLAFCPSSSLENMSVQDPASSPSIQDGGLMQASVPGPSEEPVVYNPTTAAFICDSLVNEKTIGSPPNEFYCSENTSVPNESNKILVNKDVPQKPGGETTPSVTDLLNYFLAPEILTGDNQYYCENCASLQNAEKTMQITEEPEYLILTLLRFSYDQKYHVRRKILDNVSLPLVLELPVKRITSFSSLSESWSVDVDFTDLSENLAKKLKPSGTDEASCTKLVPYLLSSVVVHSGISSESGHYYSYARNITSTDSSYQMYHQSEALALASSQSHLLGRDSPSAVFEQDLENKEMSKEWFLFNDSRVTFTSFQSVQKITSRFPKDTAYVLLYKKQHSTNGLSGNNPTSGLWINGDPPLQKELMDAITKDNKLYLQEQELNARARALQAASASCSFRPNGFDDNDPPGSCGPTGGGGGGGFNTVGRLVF
Protocol: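 Round 2 competitive ABPP in HEK293T lysate. Purified HTC-D2B compounds were tested at 50 and 200 µM for 3 h, followed by Biotin-Ahx-Ub-VS enrichment and diaPASEF LC-MS/MS. Values are the average log2 ratio (compound/DMSO) from an unpaired t-test (n=3 treated, n=26 DMSO).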

log2 ratio of Biotin-Ahx-Ub-VS probe labelling, inactive:
Cc1ccccc1COc1cccc(CN(C)C(=O)CCl)c1 -0.192, O=C(CCl)N[C@H]1CCCc2ccccc21 0.0645, O=C(CCl)N1CCc2cc(Cl)c(Cl)cc2C1 0.253, O=C(CCl)N1CCc2scc(Br)c2C1 0.0294, CCC1c2cc(Cl)c(OC)cc2CCN1C(=O)CCl (stereo unspecified) 0.207, CCCC1c2cc(OC)c(OC)cc2CCN1C(=O)CCl (stereo unspecified) -0.184, COc1cccc(CN(CCCc2ccccc2)C(=O)CCl)c1 -0.105, O=C(CCl)N1CCc2nocc2C1 -0.0321, O=C(CCl)N1Cc2sccc2C(O)C1 (stereo unspecified) 0.173, O=C(CCl)N1CCc2nc(-c3ccccc3)ncc2C1 0.272, CN(Cc1ccccc1)C(=O)CCl -0.0215, Cl.Cl.O=C(CCl)N1CCc2nc(N3CCN(c4ccc(F)cc4)CC3)ncc2C1 0.202, O=C(CCl)NC(c1cccs1)C1CCCC1 (stereo unspecified) 0.192, O=C(CCl)NC1CCSc2ccccc21 (stereo unspecified) 0.05, O=C(CCl)NC1CCCc2ccccc21 (stereo unspecified) 0.0146, COc1ccc(CN(C)C(=O)CCl)cc1 0.023, O=C(CCl)NC1CCOc2ccc(Cl)cc21 (stereo unspecified) 0.126, CN(Cc1cccc(Br)c1)C(=O)CCl 0.171

same assay, conditions: compound concentration: 200uM; treatment time: 3 h

log2 ratio of Biotin-Ahx-Ub-VS probe labelling, inactive:
Cc1ccccc1COc1cccc(CN(C)C(=O)CCl)c1 -0.383, O=C(CCl)N[C@H]1CCCc2ccccc21 -0.252, O=C(CCl)N1CCc2cc(Cl)c(Cl)cc2C1 -0.962, O=C(CCl)N1CCc2scc(Br)c2C1 -0.844, CCC1c2cc(Cl)c(OC)cc2CCN1C(=O)CCl (stereo unspecified) -0.934, CCCC1c2cc(OC)c(OC)cc2CCN1C(=O)CCl (stereo unspecified) -0.48, COc1cccc(CN(CCCc2ccccc2)C(=O)CCl)c1 -0.679, O=C(CCl)N1CCc2nocc2C1 -0.473, O=C(CCl)N1Cc2sccc2C(O)C1 (stereo unspecified) -0.212, O=C(CCl)N1CCc2nc(-c3ccccc3)ncc2C1 -0.407, CN(Cc1ccccc1)C(=O)CCl -0.641, Cl.Cl.O=C(CCl)N1CCc2nc(N3CCN(c4ccc(F)cc4)CC3)ncc2C1 -0.918, O=C(CCl)NC(c1cccs1)C1CCCC1 (stereo unspecified) -0.22, O=C(CCl)NC1CCSc2ccccc21 (stereo unspecified) -0.3, O=C(CCl)NC1CCCc2ccccc21 (stereo unspecified) -0.162, COc1ccc(CN(C)C(=O)CCl)cc1 -0.826, O=C(CCl)NC1CCOc2ccc(Cl)cc21 (stereo unspecified) -0.261, CN(Cc1cccc(Br)c1)C(=O)CCl -0.322
